Assay outcomes from PubChem BioAssay.
Sampled rows, rich in hits. Any-hit rate of the full collection: about 3.1%.
BRCA1 expr up – BRCA1 expression activation; MCF7-BRCA1-FFLuc reporter, luminescence, 48 h; response scale: scaled: vehicle 0%, 10 µM genistein 100%; Potency, µM (top dose mostly 46.1 µM), for inactives: at the highest dose activation, hits mostly activators; 380,000 tested, 1.1% active; AID 624202; further: potency means the concentration at half of the fitted maximal effect; nearly all actives have a fitted effect of over 80% in size
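MCF7 cells carrying a BRCA1-firefly luciferase reporter (2000 cells/well, phenol-red free MEM) were attached for 2 h at 37 °C, then given compounds for 48 h. Luminescence was read 15 min after luciferase reagent; activity normalized to genistein (10 microM) and DMSO.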
ELG1 repair inh – blocks ELG1-dependent DNA repair in HEK293T cells; Potency, µM (doses to about 46.1 µM), for inactives: top-dose activity change, negative = inhibition, hits mostly inhibitors; AID 504467; HEK293T ELG1-luciferase reporter, luminescence, 16 h; DNA damage induced by 5-fluorouridine; 330,000 tested, 2.3% active; further: potency means the concentration at half of the fitted maximal effect; on the % scale 0 is the no-effect control and ±100 the full control effect; nearly all actives have a fitted effect of over 55% in size
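DMSO vehicle served as the neutral condition. Each well held 2,000 cells given 5-fluorouridine plus compound; after 16 hr at 37 °C/5% CO2, ONE-Glo was added and luciferase measured 30 min later.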
IL2 activator – activates IL-2 in a cell-based reporter assay; IL-2 activation reporter assay, cell-based qHTS; stimulated with anti-CD3/CD4/CD28 beads; in transgenic mouse T cells; activation, % (series mostly up to about 46 µM); 360,000 tested, 0.065% active; in the data active means activation above about 50%; inconclusive means mostly about 30% to 49%; further: 0% is about no effect
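Readout is EGFP and DsRed signal by fluorescent plate cytometry after 18 h at 37 degrees C. Transgenic mouse T cells (750/well) received compound for 60 min before bead stimulation (anti-CD3, anti-CD4, anti-CD28); memory T cells served as non-tolerant control.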
Nrf2 ARE act – activators of Nrf2 (ARE) signaling; 410,000 tested, 0.31% active; AID 624171; AREc32 ARE-luciferase reporter (MCF7-derived line), luminescence, 24 h; Potency, µM (doses to about 46.1 µM), inactives show at the highest dose activation, actives largely listed as activators; further: potency means the concentration at half of the fitted maximal effect; % of control where 0% means no effect; nearly all actives have a fitted effect of over 65% in size
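AREc32_Fluc, 1000 cells/well, OPTI-MEM + 5% FBS, o/n 37 deg C 5% CO2; 23 nL cpd by pin tool, 24 hr; Steady-Glo 30 min RT, luminescence.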
Starred values were filed as active, the others as inactive. Unless noted, the call rests on the fitted dose curve; in most records, active means well fitted curve in the direction sought with a large enough effect; inconclusive means small, poorly fitted or top-dose-only effect, or another doubt; inactive means no such curve, though single readings can be large; an effect the other way counts as inactive or inconclusive.

Results for Oc1ccc(N2CCN(C(c3ccc(Cl)cc3)c3nnnn3Cc3ccc(F)cc3)CC2)cc1 (stereo unspecified) ?
BRCA1 expr up: -51%

How did CC(=O)NC(Cc1c(F)c(F)c(F)c(F)c1F)C(=O)NCC(N)C(=O)c1ccccc1 (stereo unspecified) do in these assays?
BRCA1 expr up: -52%

What do the screens show for `CCCOc1cccc(C(=O)N(Cc2sccc2C)C2CCS(=O)(=O)C2)c1` (stereo unspecified)?
Nrf2 ARE act: 5%

Results for O=C(Nc1ccc(C(=O)N2CCOCC2)cc1)c1cccc(Br)c1 ?
BRCA1 expr up: 57%; ELG1 repair inh: 23%; IL2 activator: 0; Nrf2 ARE act: 4%

How did CSc1nc(N)nc(SCCS(=O)(=O)c2ccc(Cl)cc2)c1C#N do in these assays?
BRCA1 expr up: -22%; ELG1 repair inh: -3%; IL2 activator: -1; Nrf2 ARE act: 13µM*

Results for Cc1ccc(-c2cc(N)n(-c3ccc(F)cc3)n2)cc1 ?
BRCA1 expr up: 5µM*; ELG1 repair inh: inconclusive; IL2 activator: 1; Nrf2 ARE act: 3%

What do the screens show for `CCOc1ccc(N=c2scc(-c3ccc(OC)cc3)n2CCO)cc1`?
BRCA1 expr up: -49%; ELG1 repair inh: 10µM*; IL2 activator: -1; Nrf2 ARE act: 1%

What do the screens show for `O=C(Nc1nc(-c2ccccc2)cs1)c1ccc(N2CCOCC2)c([N+](=O)[O-])c1`?
BRCA1 expr up: -83%; ELG1 repair inh: 3.7µM*; IL2 activator: -1; Nrf2 ARE act: 0%

How did Oc1ccccc1-c1nnc(COc2ccccc2)o1 do in these assays?
BRCA1 expr up: 60%; ELG1 repair inh: inconclusive; IL2 activator: 2; Nrf2 ARE act: 5%

Results for O=C(CN1CCN(Cc2ccc(F)cc2)C1=O)NCc1ccccc1 ?
BRCA1 expr up: -5%; Nrf2 ARE act: 0%

Results for C=CCN1C(c2ccccc2)=CS/C1=C(\C#N)c1nnc2n1CCCCC2 ?
BRCA1 expr up: 8%; ELG1 repair inh: 11µM*; IL2 activator: -3; Nrf2 ARE act: 0%

Results for Cc1cccc(NC(=O)C2CCCN(S(=O)(=O)c3c(C)n[nH]c3C)C2)c1 (stereo unspecified) ?
BRCA1 expr up: -1%; Nrf2 ARE act: 0%

How did Oc1ccccc1/C=N/NC(=S)NC1CC2CCC1C2 (stereo unspecified) do in these assays?
BRCA1 expr up: -53%; ELG1 repair inh: inconclusive; IL2 activator: -4; Nrf2 ARE act: 2%

How did CC(=O)c1c(C)[nH]c(C(=O)CSc2nc3ccc(C)cc3[nH]2)c1C do in these assays?
BRCA1 expr up: -19%; ELG1 repair inh: 12µM*; IL2 activator: 0; Nrf2 ARE act: 6%

Results for Cc1ccc(NC(=O)C2CCCN2S(=O)(=O)c2cccc3cccnc23)cc1 (stereo unspecified) ?
Nrf2 ARE act: 0%

How did CN(C)c1ccc(C=C2C=Cc3ccccc32)cc1 do in these assays?
BRCA1 expr up: inconclusive; IL2 activator: -4; Nrf2 ARE act: 3%

Results for Cc1ccc(-n2cc(CN3CCC(O)(c4ccccn4)CC3)c(-c3ccc(F)cc3)n2)cc1 ?
BRCA1 expr up: -83%; ELG1 repair inh: 18µM*; IL2 activator: -1; Nrf2 ARE act: 4%

How did O=C(Nc1nccs1)C1CCCN(S(=O)(=O)c2cccc3cccnc23)C1 (stereo unspecified) do in these assays?
BRCA1 expr up: -9%; ELG1 repair inh: 23µM*; IL2 activator: -1; Nrf2 ARE act: -1%

How did O=C1CC(c2nc3ccccc3n2CCCCOc2ccccc2)CN1c1ccccc1Cl (stereo unspecified) do in these assays?
Nrf2 ARE act: -6%

How did Cc1ccccc1-c1cc2nc(Oc3ccc4c(c3)OCO4)n(C)c(=O)c2s1 do in these assays?
BRCA1 expr up: -26%; IL2 activator: -1; Nrf2 ARE act: 11%

What do the screens show for `c1ccc(-c2ccc(-c3nc(-c4ccncc4)no3)cc2)cc1`?
BRCA1 expr up: 8%; ELG1 repair inh: inconclusive; IL2 activator: -1; Nrf2 ARE act: 0%

What do the screens show for `COCCOC(=O)c1c(C)nc(SCC(=O)Nc2ccc(C)cc2)c(C#N)c1-c1ccco1`?
BRCA1 expr up: 0%; ELG1 repair inh: inconclusive; IL2 activator: -3; Nrf2 ARE act: 0%

Results for Cc1nn(C)c2c1c(-c1ccccc1)cc(=O)n2C(C)C(=O)NCCc1ccc(Cl)cc1 (stereo unspecified) ?
Nrf2 ARE act: 8%

How did Cc1c(Cl)cccc1NC(=O)c1ccc2c(c1)nnn2C1CCCC1 do in these assays?
BRCA1 expr up: -34%; Nrf2 ARE act: 0%
